For some assays here: Potency and affinity values are given separately.

Common to all, as to parameters: scale not given: direction of the effect not stated beside the values
Test [1] deals with Protein translocase subunit SecA (Escherichia coli (strain K12)) (UniProt P10408). Nature of the test: Assay to Identify E. coli SecA ATPase Inhibitors. In kind it is functional. To be noted: 30 µM.
The target of test [2] is T1, Ubiquitin-activating enzyme e1, putative (Leishmania donovani (strain BPK282A1)) (UniProt E9BSI1).
T1 sequence (whole entry): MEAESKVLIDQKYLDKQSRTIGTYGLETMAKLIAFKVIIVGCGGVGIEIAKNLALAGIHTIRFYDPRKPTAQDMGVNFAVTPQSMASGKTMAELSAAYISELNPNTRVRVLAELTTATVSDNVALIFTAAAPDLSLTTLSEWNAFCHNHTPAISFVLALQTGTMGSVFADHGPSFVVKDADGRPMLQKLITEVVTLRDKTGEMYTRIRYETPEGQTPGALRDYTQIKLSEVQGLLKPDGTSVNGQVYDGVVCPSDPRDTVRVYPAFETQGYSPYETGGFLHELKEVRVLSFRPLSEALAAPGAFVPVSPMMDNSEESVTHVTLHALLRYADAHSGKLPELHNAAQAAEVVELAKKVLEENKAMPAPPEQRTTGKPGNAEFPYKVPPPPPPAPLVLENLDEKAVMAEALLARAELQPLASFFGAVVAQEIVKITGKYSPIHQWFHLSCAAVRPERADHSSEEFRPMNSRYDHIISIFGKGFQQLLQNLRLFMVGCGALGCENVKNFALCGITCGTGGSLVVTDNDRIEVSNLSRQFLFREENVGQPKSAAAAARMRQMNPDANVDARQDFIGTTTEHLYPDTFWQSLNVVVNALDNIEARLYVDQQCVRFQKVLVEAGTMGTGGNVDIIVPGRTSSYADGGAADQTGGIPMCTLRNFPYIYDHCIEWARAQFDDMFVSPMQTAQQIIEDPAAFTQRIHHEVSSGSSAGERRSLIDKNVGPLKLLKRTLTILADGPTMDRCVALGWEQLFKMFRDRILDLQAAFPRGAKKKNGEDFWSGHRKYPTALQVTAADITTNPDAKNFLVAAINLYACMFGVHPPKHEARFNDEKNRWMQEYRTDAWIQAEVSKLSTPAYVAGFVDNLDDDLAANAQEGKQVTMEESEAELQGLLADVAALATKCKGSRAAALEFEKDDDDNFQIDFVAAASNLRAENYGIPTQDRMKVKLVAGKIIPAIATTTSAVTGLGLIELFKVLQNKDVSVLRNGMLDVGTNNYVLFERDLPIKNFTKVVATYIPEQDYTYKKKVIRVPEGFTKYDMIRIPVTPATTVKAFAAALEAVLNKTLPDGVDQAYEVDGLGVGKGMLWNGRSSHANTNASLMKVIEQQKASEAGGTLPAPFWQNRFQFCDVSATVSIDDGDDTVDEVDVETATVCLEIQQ
Nature of the test: Leishmania donovani Ubiquitin Activating Enzyme (LdE1). In kind it is functional. The settings on record: 30 µM.

Test [3] deals with Sialic acid-binding Ig-like lectin 9 (Homo sapiens) (UniProt Q9Y336). Nature of the test: Hs-Siglec9 ALPHAscreen SOP 20170721. To be noted: 10 µM.
Another test has as its system Trypanosoma cruzi. The test is described as follows: Trypanosoma cruzi phosphomannomutase and mannose-1-phosphate guanylyltransferase assay. The settings on record: 10 µM. It counts as functional.
Test [4] concerns the target T2, Arginase-2, mitochondrial (Homo sapiens) (UniProt P78540).
T2 sequence (whole entry): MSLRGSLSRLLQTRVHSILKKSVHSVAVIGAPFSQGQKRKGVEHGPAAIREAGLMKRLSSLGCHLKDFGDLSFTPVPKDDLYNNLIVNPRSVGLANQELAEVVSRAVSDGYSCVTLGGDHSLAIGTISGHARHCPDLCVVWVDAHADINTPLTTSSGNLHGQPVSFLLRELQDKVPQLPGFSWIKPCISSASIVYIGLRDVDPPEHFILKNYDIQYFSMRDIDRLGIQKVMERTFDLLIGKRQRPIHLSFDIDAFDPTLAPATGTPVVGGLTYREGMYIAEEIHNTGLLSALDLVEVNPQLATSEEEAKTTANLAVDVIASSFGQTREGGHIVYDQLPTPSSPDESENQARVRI
The test is described as follows: in vitro enzyme assay to detect the production of urea directly proportional to the activity of Arginase II. Also: in the data most compounds retested in dose-response had high values. In kind it is functional. To be noted: 33.3 µM.

The target in test [5] is T3, Proteasome subunit beta (Trypanosoma cruzi) (UniProt O96673).
T3 sequence (whole entry): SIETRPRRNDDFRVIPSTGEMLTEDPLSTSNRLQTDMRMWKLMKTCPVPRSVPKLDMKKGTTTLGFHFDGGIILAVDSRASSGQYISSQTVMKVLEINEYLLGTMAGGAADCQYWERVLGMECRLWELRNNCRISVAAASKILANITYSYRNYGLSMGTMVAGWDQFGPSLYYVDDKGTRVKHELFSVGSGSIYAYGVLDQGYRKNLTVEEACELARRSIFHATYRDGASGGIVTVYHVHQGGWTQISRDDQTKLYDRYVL
The test is described as follows: Trypanosoma cruzi proteasome chymotrypsin-like activity (TcProtChymo) assay. Also: in the data most compounds retested in dose-response had high values. In kind it is functional. The settings on record: 9.37 µM.

A further test is filed under the species Homo sapiens. The test is described as follows: To identify inhibition of the IFN signalling (Jak-Stat) pathway via expression of an eGFP reporter gene under the control of an IFN-stimulated response element (ISRE) containing MxA promoter. The settings on record: 30 µM. In kind it is functional.
The target of test [6] is T4, Tyrosyl-tRNA synthetase, putative (Trypanosoma cruzi (strain CL Brener)) (UniProt Q4DSP6).
T4 sequence (whole entry): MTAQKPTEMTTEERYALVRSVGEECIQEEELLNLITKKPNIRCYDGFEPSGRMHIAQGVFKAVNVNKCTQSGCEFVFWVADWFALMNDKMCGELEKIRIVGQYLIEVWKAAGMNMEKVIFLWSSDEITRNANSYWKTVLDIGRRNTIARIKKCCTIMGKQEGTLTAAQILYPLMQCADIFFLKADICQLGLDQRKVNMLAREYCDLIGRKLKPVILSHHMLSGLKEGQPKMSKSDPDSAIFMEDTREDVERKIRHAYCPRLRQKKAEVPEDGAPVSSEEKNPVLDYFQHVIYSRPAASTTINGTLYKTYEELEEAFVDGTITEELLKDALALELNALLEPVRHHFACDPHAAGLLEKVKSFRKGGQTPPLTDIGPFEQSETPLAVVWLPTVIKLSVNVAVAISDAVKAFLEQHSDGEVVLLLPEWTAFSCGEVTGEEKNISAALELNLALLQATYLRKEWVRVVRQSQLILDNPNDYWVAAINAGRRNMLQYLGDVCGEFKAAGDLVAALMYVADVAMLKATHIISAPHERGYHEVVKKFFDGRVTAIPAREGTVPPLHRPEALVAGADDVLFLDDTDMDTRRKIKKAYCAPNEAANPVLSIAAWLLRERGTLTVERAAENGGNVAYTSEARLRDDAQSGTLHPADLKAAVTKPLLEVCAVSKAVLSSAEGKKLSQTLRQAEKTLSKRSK
Nature of the test: Trypanosoma cruzi tyrosyl tRNA synthetase (TcYRS) _High Tyrosine SOP. Also: in the data most compounds retested in dose-response had high values. In kind it is functional. To be noted: 30 µM.

Test [7] concerns the target T4, Tyrosyl-tRNA synthetase, putative (Trypanosoma cruzi (strain CL Brener)). The test is described as follows: Trypanosoma cruzi tyrosyl tRNA synthetase (TcYRS) SOP. It counts as functional. To be noted: 30 µM.
Test [8] has as its target Chromo domain-containing protein 1 (Saccharomyces cerevisiae (strain ATCC 204508 / S288c) (Baker's yeast)) (UniProt P32657). The test is described as follows: ScCHD-1 Enzyme Inhibition Assay. Also: in the data most compounds retested in dose-response had high values. It counts as functional. To be noted: 30 µM.

Chromo domain-containing protein 1 (Saccharomyces cerevisiae (strain ATCC 204508 / S288c) (Baker's yeast)), sequence (P32657 whole entry, the tested form may be a part): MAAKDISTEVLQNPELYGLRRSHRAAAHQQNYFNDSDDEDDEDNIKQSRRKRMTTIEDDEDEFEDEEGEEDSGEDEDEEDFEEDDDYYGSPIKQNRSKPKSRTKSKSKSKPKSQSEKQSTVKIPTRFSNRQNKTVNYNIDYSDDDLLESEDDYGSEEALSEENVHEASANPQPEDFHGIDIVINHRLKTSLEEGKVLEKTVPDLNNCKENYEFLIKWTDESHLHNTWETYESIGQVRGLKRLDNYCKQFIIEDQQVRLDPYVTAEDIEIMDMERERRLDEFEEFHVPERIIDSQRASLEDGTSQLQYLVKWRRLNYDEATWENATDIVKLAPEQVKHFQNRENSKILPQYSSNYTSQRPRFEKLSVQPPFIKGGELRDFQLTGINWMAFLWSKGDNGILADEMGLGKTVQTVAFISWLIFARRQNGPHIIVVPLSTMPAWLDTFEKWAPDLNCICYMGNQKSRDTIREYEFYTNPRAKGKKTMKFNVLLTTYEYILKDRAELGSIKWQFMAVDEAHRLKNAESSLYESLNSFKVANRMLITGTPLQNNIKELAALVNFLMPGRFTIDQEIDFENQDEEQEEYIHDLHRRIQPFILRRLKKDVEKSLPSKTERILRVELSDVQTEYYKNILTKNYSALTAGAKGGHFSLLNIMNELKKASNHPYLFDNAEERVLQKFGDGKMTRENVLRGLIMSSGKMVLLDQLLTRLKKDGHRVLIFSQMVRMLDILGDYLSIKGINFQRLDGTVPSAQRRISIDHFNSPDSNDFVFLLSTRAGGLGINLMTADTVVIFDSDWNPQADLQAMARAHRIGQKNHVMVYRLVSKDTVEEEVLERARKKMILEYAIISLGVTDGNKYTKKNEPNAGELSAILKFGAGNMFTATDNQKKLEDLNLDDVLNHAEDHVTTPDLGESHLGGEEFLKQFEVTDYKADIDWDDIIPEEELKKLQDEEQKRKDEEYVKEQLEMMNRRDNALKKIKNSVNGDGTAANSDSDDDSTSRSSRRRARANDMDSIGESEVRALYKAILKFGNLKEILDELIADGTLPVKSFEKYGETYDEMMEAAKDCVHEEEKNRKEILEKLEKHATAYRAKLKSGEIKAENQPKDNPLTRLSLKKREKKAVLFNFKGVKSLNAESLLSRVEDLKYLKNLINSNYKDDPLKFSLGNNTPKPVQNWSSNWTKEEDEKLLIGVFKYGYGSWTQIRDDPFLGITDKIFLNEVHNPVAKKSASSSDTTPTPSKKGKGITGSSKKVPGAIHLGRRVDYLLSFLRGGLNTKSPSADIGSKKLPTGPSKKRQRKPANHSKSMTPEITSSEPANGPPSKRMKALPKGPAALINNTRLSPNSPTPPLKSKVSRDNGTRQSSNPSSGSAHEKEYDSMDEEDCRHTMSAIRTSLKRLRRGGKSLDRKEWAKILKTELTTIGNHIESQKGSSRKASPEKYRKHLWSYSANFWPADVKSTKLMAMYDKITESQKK
Sialic acid-binding Ig-like lectin 9 (Homo sapiens), sequence (Q9Y336 whole entry): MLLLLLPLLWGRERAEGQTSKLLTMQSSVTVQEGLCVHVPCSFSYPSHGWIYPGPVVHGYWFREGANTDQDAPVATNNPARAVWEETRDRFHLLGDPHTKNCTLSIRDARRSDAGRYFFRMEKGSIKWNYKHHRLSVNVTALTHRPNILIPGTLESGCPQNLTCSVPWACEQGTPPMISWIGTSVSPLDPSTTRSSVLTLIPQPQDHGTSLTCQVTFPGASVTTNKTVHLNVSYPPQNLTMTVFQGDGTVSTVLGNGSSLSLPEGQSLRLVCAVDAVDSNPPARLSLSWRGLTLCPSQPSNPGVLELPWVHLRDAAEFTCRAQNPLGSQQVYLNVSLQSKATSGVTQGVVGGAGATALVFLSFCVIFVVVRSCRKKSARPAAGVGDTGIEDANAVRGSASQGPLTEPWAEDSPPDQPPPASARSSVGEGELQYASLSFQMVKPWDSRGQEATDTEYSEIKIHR
Protein translocase subunit SecA (Escherichia coli (strain K12)), sequence (P10408 whole entry): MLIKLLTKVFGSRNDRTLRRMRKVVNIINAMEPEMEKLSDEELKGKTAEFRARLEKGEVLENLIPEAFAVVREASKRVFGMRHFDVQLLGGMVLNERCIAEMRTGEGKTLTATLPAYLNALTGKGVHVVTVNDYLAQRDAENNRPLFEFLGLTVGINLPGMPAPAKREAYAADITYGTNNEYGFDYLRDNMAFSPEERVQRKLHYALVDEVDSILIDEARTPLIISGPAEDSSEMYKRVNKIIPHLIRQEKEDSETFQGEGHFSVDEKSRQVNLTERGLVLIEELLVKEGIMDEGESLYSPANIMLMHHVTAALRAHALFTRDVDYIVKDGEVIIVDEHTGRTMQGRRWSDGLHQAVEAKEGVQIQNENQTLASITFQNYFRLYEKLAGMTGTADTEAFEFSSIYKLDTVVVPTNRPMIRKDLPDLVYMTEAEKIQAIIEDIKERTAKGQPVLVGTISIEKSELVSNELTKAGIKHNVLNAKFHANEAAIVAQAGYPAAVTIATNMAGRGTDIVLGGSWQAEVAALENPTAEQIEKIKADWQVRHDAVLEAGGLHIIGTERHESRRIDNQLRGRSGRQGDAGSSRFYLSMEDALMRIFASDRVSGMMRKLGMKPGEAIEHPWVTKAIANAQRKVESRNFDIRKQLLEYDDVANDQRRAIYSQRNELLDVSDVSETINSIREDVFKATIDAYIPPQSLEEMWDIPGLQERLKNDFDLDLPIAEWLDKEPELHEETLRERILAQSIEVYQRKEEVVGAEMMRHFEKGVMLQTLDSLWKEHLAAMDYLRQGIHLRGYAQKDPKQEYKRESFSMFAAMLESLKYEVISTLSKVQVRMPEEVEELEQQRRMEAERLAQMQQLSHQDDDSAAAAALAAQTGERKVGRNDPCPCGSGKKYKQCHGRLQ

Turning to `Cc1cc(C)n(CC2CCCN2CCc2ccncc2)n1` (stereo not given), the Percent Effect was -5.42% in test [1]; 7.69% in test [2]; -18.5% in test [3]; 12.5% in the test with Trypanosoma cruzi; -2.87% in test [4]; 17.1% in test [5]. For the same molecule, the Percent Effect in the test listed under Homo sapiens is 5.12%; in test [6], 3.35%; in [7], 20.5%; in [8], -3.37%.

For the molecule `CCOc1ncccc1CNC(=O)Nc1ccc(N(C)C)nc1`, the Percent Effect in [1] is -5.71%; in [2] it was 2.6%; in [3], -6.42%; with Trypanosoma cruzi, -9.89%; in test [4], -2.66%; in test [5], 15.3%. Moreover, the Percent Effect is 13.9% in the test listed under Homo sapiens, 0.98% in test [6], 4.71% in [7] and -9.6% in test [8].

Take `COCCNC(=O)Nc1ccc(F)c(C(N)=O)c1`: the Percent Effect in [1] is 2.83%; in [2], 15.6%; in test [3], -5.71%; in the test on Trypanosoma cruzi it was -5.04%; in [4], 0.615%; in test [5] it was 8.42%. For the same molecule, the Percent Effect in the test listed under Homo sapiens was 8.95%; in [6], 9.8%; in test [7] it was 16.5%; in test [8], -12.2%.

Turning to `Cn1cc(CN2CCC3(CC(=O)N(c4ccc5c(c4)OCO5)C3)C2)cn1` (stereo not given), the Percent Effect in test [1] is -2.97%; in [2], 1.3%; in [3] it was -2.34%; in the test on Trypanosoma cruzi, 1.85%; in [4] it was -2.43%; in test [5] it was -1.15%. Moreover, the Percent Effect in the test filed under Homo sapiens is 4.19%; in [6], 4.74%; in [7], 5.13%; in [8], -0.178%.

For `COc1ncccc1NC(=O)c1cccc(C)n1`, the Percent Effect in [1] is 3.56%; in test [2] it was 15.4%; in test [3], -4.18%; in the test with Trypanosoma cruzi, 1.41%; in test [4], 2.05%; in [5], 4.18%. In addition, the Percent Effect in the test filed under Homo sapiens was 7.05%; in test [6] it was 9.09%; in test [7], 25.3%; in test [8], -8.29%.

`CC(C)c1nccn1-c1cccc(C2CCCN2S(=O)(=O)N(C)C)n1` (stereo not given): the Percent Effect was 1.33% in [1]; -17.3% in test [2]; -5.7% in [3]; -2.76% in the test with Trypanosoma cruzi; -1.77% in test [4]; 14.8% in test [5]. The Percent Effect was 39.9% in the test listed under Homo sapiens, 4.23% in [6], 10% in [7] and -18% in test [8].

On to `Cc1cc(CN2CCCC2Cn2cncn2)no1` (stereo not given), for which the Percent Effect in [1] is -4.42%; in test [2] it was 17.9%; in test [3], -10.5%; in the test on Trypanosoma cruzi it was 11.9%; in test [4], -2.05%; in [5], 17%. In addition, the Percent Effect in the test filed under Homo sapiens is 0.869%; in [6], 3.35%; in test [7], 20.5%; in test [8], -10.5%.

As for `COc1ccccc1OCCN1CCCC(c2cc(C(N)=O)[nH]n2)C1` (stereo not given), the Percent Effect in test [1] is -3.66%; in test [2] it was 2.67%; in [3] it was 8.25%; in the test on Trypanosoma cruzi it was -3.01%; in [4], 4.43%; in test [5], 12%. The Percent Effect in the test filed under Homo sapiens was -0.623%; in [6], 2.63%; in test [7], 5.13%; in [8], -8.44%.

Turning to `CS(=O)(=O)N1CCC(NC(=O)COc2ccc(Cl)c(Cl)c2)CC1`, the Percent Effect in test [1] was -0.592%; in test [2] it was 15.6%; in test [3], -0.737%; in the test on Trypanosoma cruzi, -2.24%; in test [4], -2.66%; in test [5] it was 3.86%. The Percent Effect in the test listed under Homo sapiens was 10.2%; in [6], 13.7%; in [7], 28.2%; in test [8] it was -8.55%.

In the case of `Cc1nn(C)cc1CCC(=O)N1CCCC(n2cncn2)C1` (stereo not given), the Percent Effect is -2.9% in [1]; 2.67% in test [2]; 3.45% in [3]; 1.21% in the test with Trypanosoma cruzi; 7.98% in test [4]; 2.97% in test [5]. Also, the Percent Effect in the test listed under Homo sapiens is -4%; in [6], 3.68%; in [7] it was 10.3%; in test [8], -4.09%.

For the molecule `Cc1oncc1C(=O)NCc1cc(=O)n2c(n1)CN(C)CCC2`, the Percent Effect in test [1] was -1.85%; in test [2], 6.49%; in [3] it was -2.27%; with Trypanosoma cruzi, -8.28%; in [4] it was 4.86%; in test [5] it was 24.6%. The Percent Effect is 12.2% in the test listed under Homo sapiens, 2.63% in [6], 12.8% in test [7] and -1.21% in test [8].

Source of the values: ChEMBL document CHEMBL3988442, “University of Dundee, Small-Polar-MMV Screening Library” (2021).
